Data taken from PubChem BioAssay AID1159580 (chemical genetic matrix, 2015).
Several values for one entry are separate records, joined by “and”; a condition that tells them apart may be missing. Identical values can stand only once. Among all 5,500 compounds or so, about 2,000 (36%) were called active. Not shown: some 18% with an inconclusive outcome. Cut-off read from the data, not from the text of the source: active = normalized growth mostly below about 0.91 (no sharp cut-off); inconclusive = no clear call, values can overlap the other calls; inactive = mostly above about 0.92. Some of the results follow.

Assay: chemical genetic growth profiling, strain panel (AID 1159580);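 note: tested at 20 µM; growth read once vehicle control cultures reached saturation at 30 °C; 1 = growth at the plate median or of vehicle wells; lower values mean less growth of the strain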
Settings: growth OD
[1] = S. cerevisiae deletion strains, locus YHR030C, strain SLT2, active compounds read low
[2] = S. cerevisiae deletion strains, locus YHR079C, strain IRE1, active compounds read low
[3] = S. cerevisiae deletion strains, locus YJL095W, strain BCK1, active compounds read low
[4] = S. cerevisiae deletion strains, locus YJR066W, strain TOR1, active compounds read low
[5] = S. cerevisiae deletion strains, locus YLR113W, strain HOG1, active compounds read low
[6] = S. cerevisiae deletion strains, locus YNL183C, strain NPR1, active compounds read low
[7] = S. cerevisiae deletion strains, locus YOR231W, strain MKK1, active compounds read low
[8] = S. cerevisiae deletion strains, locus YPL256C, strain CLN2, active compounds read low

Measured: normalized growth

CSc1ccc(/C=C/[N+](=O)[O-])cc1
active: S. cerevisiae deletion strains, locus YAL013W, strain DEP1, active compounds read low 0.0558 | S. cerevisiae deletion strains, locus YBR229C, strain ROT2, active compounds read low 0.0536 | S. cerevisiae deletion strains, locus YCL061C, strain MRC1, active compounds read low 0.0551 | S. cerevisiae deletion strains, locus YDL101C, strain DUN1, active compounds read low 0.0652 | S. cerevisiae deletion strains, locus YDL134C, strain PPH21, active compounds read low 0.0471 | S. cerevisiae deletion strains, locus YDR150W, strain NUM1, active compounds read low 0.582 | S. cerevisiae deletion strains, locus YEL061C, strain CIN8, active compounds read low 0.0542 | S. cerevisiae deletion strains, locus YGR052W, strain FMP48, active compounds read low 0.131 | S. cerevisiae deletion strains, locus YGR078C, strain PAC10, active compounds read low 0.0514 | [1] 0.0754 and 0.122 | [2] 0.176 | S. cerevisiae deletion strains, locus YHR082C, strain KSP1, active compounds read low 0.118 | S. cerevisiae deletion strains, locus YHR087W, strain rtc3, active compounds read low 0.0549 | [3] 0.126 | S. cerevisiae deletion strains, locus YJR043C, strain POL32, active compounds read low 0.0504 | [4] 0.114 | S. cerevisiae deletion strains, locus YJR075W, strain HOC1, active compounds read low 0.0722 | S. cerevisiae deletion strains, locus YKL171W, strain NNK1, active compounds read low 0.104 | S. cerevisiae deletion strains, locus YKL190W, strain CNB1, active compounds read low 0.0461 | S. cerevisiae deletion strains, locus YKL203C, strain TOR2, active compounds read low 0.107 | S. cerevisiae deletion strains, locus YLR039C, strain RIC1, active compounds read low 0.0613 | S. cerevisiae deletion strains, locus YLR058C, strain SHM2 (second series), active compounds read low 0.0502 | S. cerevisiae deletion strains, locus YLR085C, strain ARP6, active compounds read low 0.0653 | [5] 0.179 | S. cerevisiae deletion strains, locus YLR262C, strain YPT6, active compounds read low 0.0583 | S. cerevisiae deletion strains, locus YML094W, strain GIM5, active compounds read low 0.0645 | S. cerevisiae deletion strains, locus YMR219W, strain ESC1, active compounds read low 0.0483 | S. cerevisiae deletion strains, locus YMR263W, strain SAP30, active compounds read low 0.0556 | S. cerevisiae deletion strains, locus YNL153C, strain GIM3, active compounds read low 0.0516 | [6] 0.138 | S. cerevisiae deletion strains, locus YNL207W, strain RIO2, active compounds read low 0.0972 | S. cerevisiae deletion strains, locus YNL298W, strain CLA4 (second series), active compounds read low 0.0614 | S. cerevisiae deletion strains, locus YNL322C, strain KRE1, active compounds read low 0.0528 | S. cerevisiae deletion strains, locus YNR030W, strain Alg12, active compounds read low 0.0591 | S. cerevisiae deletion strains, locus YOL006C, strain TOP1, active compounds read low 0.068 | S. cerevisiae deletion strains, locus YOR119C, strain RIO1, active compounds read low 0.119 | [7] 0.133 | S. cerevisiae deletion strains, locus YPL055C, strain LGE1, active compounds read low 0.0721 | S. cerevisiae deletion strains, locus YPL241C, strain CIN2, active compounds read low 0.0816 | [8] 0.17 | S. cerevisiae deletion strains, locus YPR135W, strain CTF4, active compounds read low 0.202 | S. cerevisiae strains, strain wild type, active compounds read low 0.0455

CC(=O)Nc1ccc(S(=O)(=O)c2ccc(NC(C)=O)cc2)cc1
inactive: S. cerevisiae deletion strains, locus YAL021C, strain ccr4, active compounds read low 1.03 | S. cerevisiae deletion strains, locus YAL026C, strain drs2, active compounds read low 1.02 | S. cerevisiae deletion strains, locus YAL030W, strain snc1, active compounds read low 1.02 | S. cerevisiae deletion strains, locus YBL061C, strain skt5, active compounds read low 1.02 | S. cerevisiae deletion strains, locus YBR009C, strain hhf1, active compounds read low 0.997 | S. cerevisiae deletion strains, locus YBR023C, strain chs3, active compounds read low 1.01 | S. cerevisiae deletion strains, locus YBR171W, strain sec66, active compounds read low 1.02 | S. cerevisiae deletion strains, locus YBR231C, strain swc5, active compounds read low 1.02 | S. cerevisiae deletion strains, locus YBR279W, strain paf1, active compounds read low 1.01 | S. cerevisiae deletion strains, locus YCL011C, strain gbp2, active compounds read low 1.01 | S. cerevisiae deletion strains, locus YCL016C, strain dcc1, active compounds read low 0.995 | S. cerevisiae deletion strains, locus YCL069W, strain vba3, active compounds read low 1.02 | S. cerevisiae deletion strains, locus YCR088W, strain abp1, active compounds read low 1.01 | S. cerevisiae deletion strains, locus YDL005C, strain med2, active compounds read low 1.01 | S. cerevisiae deletion strains, locus YDL040C, strain nat1, active compounds read low 1.02 | S. cerevisiae deletion strains, locus YDR001C, strain nth1, active compounds read low 1.02 | S. cerevisiae deletion strains, locus YDR069C, strain doa4, active compounds read low 1.02 | S. cerevisiae deletion strains, locus YDR137W, strain rgp1, active compounds read low 1.03 | S. cerevisiae deletion strains, locus YDR159W, strain sac3, active compounds read low 0.97 | S. cerevisiae deletion strains, locus YDR195W, strain ref2 1.02 | S. cerevisiae deletion strains, locus YDR297W, strain sur2, active compounds read low 1.01 | S. cerevisiae deletion strains, locus YDR334W, strain swr1, active compounds read low 1.02 | S. cerevisiae deletion strains, locus YDR335W, strain msn5, active compounds read low 1.01 | S. cerevisiae deletion strains, locus YDR392W, strain spt3, active compounds read low 0.998 | S. cerevisiae deletion strains, locus YEL003W, strain gim4, active compounds read low 1.02 | S. cerevisiae deletion strains, locus YEL037C, strain rad23, active compounds read low 1.02 | S. cerevisiae deletion strains, locus YEL061C, strain CIN8 (second series), active compounds read low 1.02 | S. cerevisiae deletion strains, locus YER015W, strain faa2, active compounds read low 1.02 | S. cerevisiae deletion strains, locus YER016W, strain bim1, active compounds read low 0.996 | S. cerevisiae deletion strains, locus YER111C, strain swi4, active compounds read low 1.01 | S. cerevisiae deletion strains, locus YER155C, strain BEM2 (second series), active compounds read low 1.04 | S. cerevisiae deletion strains, locus YFR010W, strain ubp6, active compounds read low 1.01 | S. cerevisiae deletion strains, locus YGL167C, strain pmr1, active compounds read low 1.01 | S. cerevisiae deletion strains, locus YGL173C, strain kem1, active compounds read low 1.02 | S. cerevisiae deletion strains, locus YGL227W, strain vid30, active compounds read low 1.01 | S. cerevisiae deletion strains, locus YGL240W, strain doc1, active compounds read low 1.02 | S. cerevisiae deletion strains, locus YGL253W, strain hxk2, active compounds read low 1 | S. cerevisiae deletion strains, locus YHR013C, strain ard1, active compounds read low 1.03 | S. cerevisiae deletion strains, locus YHR027C, strain rpn1, active compounds read low 1.01 | [1] 1.07 | [2] 1.09 | S. cerevisiae deletion strains, locus YHR142W, strain chs7, active compounds read low 1.02 | S. cerevisiae deletion strains, locus YJL092W, strain hpr5, active compounds read low 1 | S. cerevisiae deletion strains, locus YJL095W, strain BCK1 (second series), active compounds read low 1.01 | [3] 1.01 | S. cerevisiae deletion strains, locus YJL115W, strain asf1, active compounds read low 1.02 | S. cerevisiae deletion strains, locus YJL129C, strain trk1, active compounds read low 0.999 | S. cerevisiae deletion strains, locus YJL154C, strain vps35, active compounds read low 1.02 | S. cerevisiae deletion strains, locus YJL164C, strain tpk1, active compounds read low 1 | S. cerevisiae deletion strains, locus YJL166W, strain qcr8, active compounds read low 1.02 | S. cerevisiae deletion strains, locus YJL187C, strain SWE1, active compounds read low 1.01 | [4] 0.988 | S. cerevisiae deletion strains, locus YKL160W, strain elf1, active compounds read low 1.01 | S. cerevisiae deletion strains, locus YKR026C, strain gcn3, active compounds read low 0.999 | S. cerevisiae deletion strains, locus YKR091W, strain srl3, active compounds read low 1.01 | S. cerevisiae deletion strains, locus YLL001W, strain dnm1, active compounds read low 1.01 | S. cerevisiae deletion strains, locus YLL026W, active compounds read low 1.01 | S. cerevisiae deletion strains, locus YLL041C, strain sdh2, active compounds read low 0.997 | S. cerevisiae deletion strains, locus YLR027C, strain aat2, active compounds read low 1 | [5] 0.972 | S. cerevisiae deletion strains, locus YLR221C, strain rsa3, active compounds read low 0.987 | S. cerevisiae deletion strains, locus YLR258W, strain gsy2, active compounds read low 1.02 | S. cerevisiae deletion strains, locus YLR262C, strain YPT6 (second series), active compounds read low 1.04 | S. cerevisiae deletion strains, locus YLR320W, strain mms22, active compounds read low 1.03 | S. cerevisiae deletion strains, locus YLR342W, strain FKS1, active compounds read low 1.01 | S. cerevisiae deletion strains, locus YLR357W, strain rsc2, active compounds read low 1.01 | S. cerevisiae deletion strains, locus YLR370C, strain arc18, active compounds read low 1.01 | S. cerevisiae deletion strains, locus YLR384C, strain iki3, active compounds read low 1.01 | S. cerevisiae deletion strains, locus YML120C, strain ndi1, active compounds read low 1.03 | S. cerevisiae deletion strains, locus YMR058W, strain fet3, active compounds read low 1.01 | S. cerevisiae deletion strains, locus YMR125W, strain sto1, active compounds read low 1.01 | S. cerevisiae deletion strains, locus YMR129W, active compounds read low 1.02 | S. cerevisiae deletion strains, locus YMR205C, strain PFK2, active compounds read low 1.01 | S. cerevisiae deletion strains, locus YMR231W, strain pep5, active compounds read low 1.01 | S. cerevisiae deletion strains, locus YNL071W, strain lat1, active compounds read low 1.02 | [6] 0.971 | S. cerevisiae deletion strains, locus YNL209W, strain ssb2, active compounds read low 1.01 | S. cerevisiae deletion strains, locus YNL248C, strain rpa49, active compounds read low 1.02 | S. cerevisiae deletion strains, locus YNL322C, strain KRE1 (second series), active compounds read low 1.01 | S. cerevisiae deletion strains, locus YNR049C, strain mso1, active compounds read low 1.01 | S. cerevisiae deletion strains, locus YOR001W, strain rrp6, active compounds read low 1.02 | S. cerevisiae deletion strains, locus YOR070C, strain gyp1, active compounds read low 1.01 | S. cerevisiae deletion strains, locus YOR080W, strain dia2, active compounds read low 1.02 | S. cerevisiae deletion strains, locus YOR083W, strain WHI5, active compounds read low 0.979 | S. cerevisiae deletion strains, locus YOR106W, strain vam3, active compounds read low 1.02 | [7] 1.05 | S. cerevisiae deletion strains, locus YOR265W, strain rbl2, active compounds read low 1.01 | S. cerevisiae deletion strains, locus YOR270C, strain vph1, active compounds read low 1.02 | S. cerevisiae deletion strains, locus YOR290C, strain snf2, active compounds read low 1.01 | S. cerevisiae deletion strains, locus YPL051W, strain arl3, active compounds read low 1.01 | S. cerevisiae deletion strains, locus YPL078C, strain atp4, active compounds read low 1.02 | S. cerevisiae deletion strains, locus YPL106C, strain sse1, active compounds read low 1.02 | S. cerevisiae deletion strains, locus YPL240C, strain hsp82, active compounds read low 1 | [8] 1.08
